Screen size: about 50,000 compounds; about 800 (1.6%) showed an effect of 50% or more. For the sample, strong results were picked, then their nearest neighbours and some compounds at random.

Chain of Bcl-2-like protein 10 (Homo sapiens) (Q9HD36 whole entry, looked up): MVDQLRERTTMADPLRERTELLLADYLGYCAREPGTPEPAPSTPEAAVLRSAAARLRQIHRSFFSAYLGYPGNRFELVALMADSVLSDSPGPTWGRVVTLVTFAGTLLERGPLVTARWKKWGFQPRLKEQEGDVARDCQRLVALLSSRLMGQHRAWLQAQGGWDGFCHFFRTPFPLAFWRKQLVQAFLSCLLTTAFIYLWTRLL

This assay has as its target Bcl-2-like protein 10 (Homo sapiens) (UniProt Q9HD36). Briefly: Phenotype converters, Bcl-B/TR3 peptide binding displacement, primary biochemical FP (AID 1240).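 Note: 0% = Bcl-B with tracer peptide and DMSO and 100% = tracer peptide lacking Bcl-B.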 The settings on record: GST-Bcl-B / FITC-TR3 peptide fluorescence polarization; stronger effect = higher value; compound at 3.75 mg/L. In general terms: Polarisation of emitted light reports the rotation of a fluorescent probe.
With `COc1ccc(-c2csc(/C(C#N)=C\c3sccc3C)n2)cc1`, the displacement was 1.8%.
Under `O=C(CCCN1C(=O)/C(=C\c2cccs2)SC1=S)Nc1cccnc1` stands -0.9%.
Under `O=C(Nc1ccncc1)c1cc2c(ccc3ccccc32)oc1=O` stands 9.6%; under `COc1cc(C(=O)Oc2ccc(Cl)cc2C)cc(OC)c1OC`, 2.1%.
Consider `CCOC(=O)C1=C(C)N=c2s/c(=C\c3ccc(-c4ccccc4C(=O)O)o3)c(=O)n2C1c1cccc(OC)c1` (configuration not stated), for which the displacement is -23.4%.
Under `O=C(N=Nc1c(O)[nH]c2ccc([N+](=O)[O-])cc12)c1cccc(Br)c1` stands 3.3%; under `COC(=O)CCN1C(=O)/C(=C\c2cc(Br)c(O)c(OC)c2)SC1=S`, 53.8%.
Turning to `COc1ccc([N+](=O)[O-])cc1-c1ccc(/C=C2\C(=O)NC(=O)N(c3ccc(Cl)cc3)C2=O)o1`, the displacement came to 25.1%.
Consider `O=c1[nH]c(=O)n(-c2ccc(Cl)cc2)c(O)c1C=Nc1cccc(F)c1`, for which the displacement is 10%.
To `CCOC(=O)C1=C(C)OC(N)=C(C#N)C1c1ccc(OC)cc1` (configuration not stated) belongs -10.8%; to `CC(=O)Nc1ccc(S(=O)(=O)/N=C2\C=CC(=O)c3ccccc32)cc1`, 22.2%; to `O=C(Cn1cc(/C=C2/C(=O)NC(=O)N(c3ccccc3F)C2=O)c2ccccc21)Nc1ccccc1`, 51.1%.
Under `O=C(N/N=C/c1ccccc1Cl)c1ccccn1` stands -9.6%; under `Cc1cc(/C=C2\C(=O)NC(=O)N(c3cccc(F)c3)C2=O)c(C)n1C`, 18.4%.
Under `O=C1c2cccc3c(N4CCCCC4)ccc(c23)C(=O)N1c1ccc(Cl)cc1` stands 5.7%.
For `Cc1oc2ccc(OC(C)C(=O)O)cc2c1C(=O)O` (configuration not stated), the displacement came out at 14.7%.
To `CCCCOc1ccc(N2C(=O)c3cccc4cccc(c34)C2=O)cc1` belongs 0.2%.
Under `COc1ccc(/C=C2/C=C(c3ccc(OC)c(OC)c3)OC2=O)cc1OC` stands 189%; under `Cc1ccc(N2C(=O)NC(=O)/C(=C\c3ccc(-c4cccc([N+](=O)[O-])c4)o3)C2=O)cc1`, -5.9%; under `CCC(=NCc1ccccc1)c1c(C(F)(F)F)[nH]n(-c2nc3ccccc3s2)c1=O`, -13.5%.
To `O=C(O)/C=C/c1cccc(NS(=O)(=O)c2cccs2)c1` belongs -13%; to `N#C/C(=C\c1ccc(-c2ccc3c(c2)COC3=O)o1)c1nc2ccccc2[nH]1`, 58.6%.
In the case of `CCOc1ccc(S(=O)(=O)N(CC(=O)NC)c2ccc(C)cc2)cc1`, the displacement was 1.7%.
Under `COc1ccc(/C=C2\SC(=S)N(C(C)C)C2=O)cc1` stands -3.9%; under `O=C(NCCCc1ccccc1)C(F)(F)F`, 85.1%.
Under `COc1cc(/C=C(/C#N)c2nc3ccccc3[nH]2)c([N+](=O)[O-])cc1OCCC(C)C` stands 69.6%; under `COc1ccc(Br)cc1C(=O)Nc1ccc(-c2nc3ncccc3o2)cc1`, 5.4%; under `Cc1cc(Cl)ccc1OCC(O)CN1C(C)CCCC1C` (configuration not stated), 0.8%.
To `CN1CCN(Cc2c(O)ccc3cc(-c4nc5ccccc5s4)c(=O)oc23)CC1` belongs 121%; to `CCOC(=O)c1ccccc1N(C(=O)C(F)(F)F)C1C=CS(=O)(=O)C1` (configuration not stated), -3.1%; to `CCOC(=O)c1c(-c2ccccc2)oc2ccc(OC(=O)c3ccco3)cc12`, 99.8%.
`O=c1c2ccccc2nc(/C=C/c2cccc([N+](=O)[O-])c2)n1-c1cccc2ccccc12`: the displacement is 5%.
Under `COc1ccc(/C=C/C(=O)/C=C/c2ccc(N(C)C)cc2)cc1` stands -3%.
Under `Cc1cc(/C=C2\NC(=O)NC2=O)c(C)n1-c1ccc(N(C)C)cc1` stands 3.4%; under `CC(=O)c1cccc(NC(=O)c2ccc(-c3ccc(Cl)cc3Cl)o2)c1`, -4.6%; under `Cc1nc(-c2ccccc2)sc1C(=O)Nc1cccc2ccccc12`, 13.1%.
Under `CC1(C)c2ccccc2N(CCO)C12C=Cc1cc(Br)ccc1O2` (configuration not stated) stands 7.8%; under `Cc1ccc(S(=O)(=O)Nc2cc(C(C(=O)OC(C)C)C(=O)C(F)(F)F)c(O)c3ccccc23)cc1` (configuration not stated), -5.6%.
Turning to `O=C1OC(Nc2ncccn2)(c2ccccc2)c2ccccc21` (configuration not stated), the displacement was -7.3%.
Under `Cc1ccc(-c2[nH]n3c(=O)c4c(nc3c2C)CCCC4)cc1` stands -2.2%; under `O=C(NCc1cccs1)c1sc2cc(F)ccc2c1Cl`, -3.8%; under `COc1ccc(OC)c(NS(=O)(=O)c2cccc([N+](=O)[O-])c2)c1`, 2.1%.
Under `Cc1ccc2nsnc2c1NC(=O)c1ccc(-c2ccc([N+](=O)[O-])cc2)o1` stands 16.6%.
On to `CCc1ccc(NC(=O)C(=O)NCCCO)cc1`, for which the displacement is 5%.
To `O=C(/C=C/c1ccc([N+](=O)[O-])cc1)C1C(=O)c2ccccc2C1=O` belongs -6.3%; to `CC(C)c1ccc(/C=C2\SC(=S)N(Cc3ccccc3)C2=O)cc1`, 2.6%.
To `CCOc1ccccc1C=Nc1ccccc1C(=O)Nc1ccccc1` belongs -7.9%; to `COc1cccc(/C=c2/sc3nc4ccccc4n3c2=O)c1`, 92.4%.
To `CCOC(=O)C1=C(C)N=c2s/c(=C\c3ccc(O)c(OC)c3)c(=O)n2C1c1ccc(OC)cc1` (configuration not stated) belongs 4.2%; to `CCCC1=NN2C(=N)/C(=C/c3ccccc3C)C(=O)N=C2S1`, 32.9%.
Regarding `O=C(N/N=C/c1ccc([N+](=O)[O-])o1)c1ccc(Cl)c(Cl)c1`, the displacement is 19%.
Under `Cc1ccc(/C=C(\C#N)c2nc3ccccc3s2)cc1` stands 88.3%; under `COC1C(C)=C(c2ccccc2F)C(=O)N1Cc1ccccc1` (configuration not stated), 14.3%.
Under `COc1ccc(-c2ccc(/C=C3\C(=O)NC(=O)N(c4ccc(Cl)cc4)C3=O)o2)c([N+](=O)[O-])c1` stands 47%.
As for `COc1cc(C2OCC3(CO)C(C)C=C(C)C2C3C)ccc1O` (configuration not stated), the displacement stood at 16.4%.
To `COc1ccc(/C=C/C(=O)NC(C)Cc2ccccc2)cc1OC` (configuration not stated) belongs -5.6%; to `COc1ccc2c(Cl)c(C(=O)N/N=C/c3ccccn3)sc2c1`, 7.8%; to `COc1cc(NC(=O)c2ccc(-c3ccc(Cl)cc3)o2)ccc1NC(=O)c1ccco1`, -6.5%.
To `Cc1cccc(NC(=O)C2C(c3ccccc3)=C2c2ccccc2)c1C` belongs 5.5%; to `C=CCN1C(=O)/C(=C\c2ccc(-c3ccc([N+](=O)[O-])cc3Cl)o2)C(=O)NC1=S`, 21%.
Under `O=c1oc(-c2ccco2)nc2cc(Cl)ccc12` stands 56%.
`CCN(CC)c1ccc(/C=C2/C(=O)NN(c3ccc(C)c(Cl)c3)C2=O)c(O)c1`: the displacement is 59.2%.
Under `CCOC(=O)C1=NNC2C(=O)N(c3ccc(C)c(C)c3)C(=O)C12` (configuration not stated) stands 4.5%; under `CC(=O)Oc1cccc(/C=C2\C=C(c3ccc(C)cc3)OC2=O)c1`, 7%.
To `CC(=O)N1c2ccccc2NC2=C(C(=O)CC(c3ccccc3)C2)C1c1ccccc1Cl` (configuration not stated) belongs -12%.
As for `COc1ccc(/C=N\N2CCN(c3ccccc3)CC2)cc1`, the displacement is -0.3%.
For `N#C/C(=C\c1cccs1)c1nc(-c2ccc(Br)cc2)cs1`, the displacement was 5.9%.

(Values after PubChem BioAssay AID1240 (Sanford-Burnham Center for Chemical Genomics, 2008).)
